From PubChem
Chlamy TAG = inducers of TAG accumulation in Chlamydomonas, primary screen, qHTS, Chlamydomonas reinhardtii. Nile Red fluorescence, 72 h. calls only at 10 µM (by protocol). AID 1159537, 2015. 0.84% of 44,000 active; call rule not given here;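 also: hits raise Nile Red signal meaning more stored TAG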
* = called active by the depositor; i = inactive; + = active, no number. This excerpt belongs to a sample that is enriched for hits.

SMILES	Chlamy TAG
Cc1ccccc1N1CCN(Cc2ccccc2)CC1	i
COc1ccc(CCN(C)Cc2cc(I)c(O)c(OC)c2)cc1OC	i
O=[N+]([O-])c1cccc(Cl)c1N1CCNCC1	i
C=CCOc1ccccc1CN1CCN(c2ccccc2)CC1	i
OCCN1CCN(Cc2ccc(Cl)cc2)CC1	i
COc1ccccc1N1CCN(Cc2ccc(Cl)c(Cl)c2)CC1	i
Cc1cccc(N2CCN(Cc3cccc([N+](=O)[O-])c3)CC2)c1C	i
COc1ccc(O)c(CN2CCN(Cc3ccc(Cl)cc3)CC2)c1	i
Fc1ccc(N2CCN(CCc3ccccc3)CC2)cc1	+
O=C(Cc1ccccc1)N1CCN(Cc2ccc([N+](=O)[O-])cc2)CC1	i
COc1ccccc1N1CCN(Cc2ccc(F)c(Br)c2)CC1	i
CCOc1ccccc1NC(=O)C(Cl)(Cl)Cl	i
Cc1ccccc1N1CCN(Cc2ccc(Br)cc2)CC1	i
CCOc1ccccc1N1CCN(Cc2ccc(OC)cc2)CC1	i
COc1ccc(CN2CCN(c3ccccc3OC)CC2)cc1O	i
COc1ccc(CC(C)NCC2CCCO2)cc1OC (configuration not stated)	i
COc1ccccc1N1CCN(Cc2ccc(F)cc2)CC1	+
c1ccc(CCN2CCOCC2)cc1	i
CCN1CCN(Cc2cc(OC)c(OC)c(OC)c2)CC1	i
CC(C)c1ccc(CN2CCN(CCO)CC2)cc1	+
O=c1cccc2n1C[C@H]1C[C@H]2CN(Cc2ccc3c(c2)OCO3)C1	i
O=[N+]([O-])c1ccccc1CN1CCN(Cc2ccccc2)CC1	i
OCCN1CCN(Cc2ccc(F)c(F)c2)CC1	i
COc1ccc(CCN(C)Cc2ccc([N+](=O)[O-])o2)cc1OC	i
CCN1CCC(NC2CCCCCC2)CC1	i
SMILES	Chlamy TAG
COc1ccc(CCN(C)Cc2ccc([N+](=O)[O-])cc2)cc1OC	+
COc1cc(CN2C[C@@H]3C[C@@H](C2)c2cccc(=O)n2C3)c([N+](=O)[O-])cc1OC	i
Cc1ccc(C)c(CN2CCN(CCO)CC2)c1	i
O=[N+]([O-])c1ccc(O)c(CN2CCN(Cc3ccccc3)CC2)c1	i
Cc1cccc(N2CCN(Cc3ccc(F)cc3)CC2)c1C	i
O=c1cccc2n1C[C@H]1C[C@H]2CN(Cc2cccc(OCc3ccccc3)c2)C1	i
CSc1ccc(CN2CCN(c3ccccc3C)CC2)cc1	i
O=[N+]([O-])c1ccccc1CNCCc1ccc(Cl)cc1Cl	i
COc1ccc(CC(N)c2ccc(OC)c(OC)c2)cc1OC (configuration not stated)	i
CCc1ccc(CN2CCN(c3ccccc3F)CC2)cc1	i
Cc1cccc(N2CCN(Cc3ccccc3)CC2)c1C	i
Cc1ccccc1N1CCN(Cc2ccc(F)cc2)CC1	+
C=CCSc1nc2ccccc2c(=O)n1-c1ccccc1	i
COc1ccccc1N1CCN(Cc2ccc(O)cc2)CC1	+
CCc1ccc(CN2CCN(c3ccccc3C)CC2)cc1	+
Oc1ccc(Cl)cc1CN1CCN(Cc2ccccc2)CC1	+
Cc1cccc(N2CCN(Cc3ccccc3[N+](=O)[O-])CC2)c1C	i
CCN(CC)c1ccc(CN2CCN(c3ccccc3)CC2)cc1	i
O=[N+]([O-])c1ccc(CN2CCN(Cc3ccccc3F)CC2)cc1	+
Brc1ccc(CN2CCN(c3ccccc3)CC2)cc1	+
O=C1NC(=O)C(CCc2ccncc2)(Cc2ccc3c(c2)OCO3)C(=O)N1	i
COc1cc(CN2C[C@@H]3C[C@@H](C2)c2cccc(=O)n2C3)cc(Br)c1O	i
COc1ccc(CCN(C)Cc2cccc([N+](=O)[O-])c2)cc1OC	i
CC(C)c1ccc(CN2CCN(c3ccccc3)CC2)cc1	i
CC(=O)c1ccc(N2CCN(Cc3ccc(Br)cc3)CC2)cc1	i
COc1ccc(CCNC2CCCCC2OC)cc1OC (configuration not stated)	i
CN(C(=O)Oc1ccc(C(=O)c2ccccc2)cc1)c1ccccc1	i
Oc1cccc(CN2CCN(c3ccc(F)cc3)CC2)c1	i
CN=C(C)c1c(O)n(C)c(=O)n(C)c1=O	i
Cc1cccc(N2CCN(Cc3ccc([N+](=O)[O-])cc3)CC2)c1C	+
